From PubChem BioAssay
A selection: hits, their analogues and other compounds. The true share with any hit is near 4.6%.
VACV Venus inh = qHTS for Stage-Specific Inhibitors of Vaccinia Orthopoxvirus: Venus Reporter Primary qHTS; Potency, µM (top dose mostly 36.5 µM), actives largely listed as inhibitors; AID 720580, 2013; hit rate 0.46% among 330,000; Vaccinia virus Venus reporter expression, fluorescence; calls by dose curve; tested in A549 cells; note: nearly all actives have a fitted effect of over 30% in size
MARV entry inh = qHTS for inhibitors of binding or entry into cells for Marburg Virus; Marburg virus pseudotyped entry inhibition, cell reporter; Potency, µM (titrated, usually from 37.8 µM), actives largely listed as inhibitors; hit rate 1.8% among 300,000; AID 540276, 2011; calls by dose curve; tested in HEK293 cells
VACV mCherry inh = qHTS for Stage-Specific Inhibitors of Vaccinia Orthopoxvirus: mCherry Reporter Primary qHTS | hit rate 0.63% among 310,000 | Vaccinia virus mCherry reporter infection, fluorescence | Potency, µM (series often up to 36.5 µM), hits mostly inhibitors; calls by dose curve; tested in A549 cells; note: nearly all actives have a fitted effect of over 35% in size
Lassa entry inh = qHTS for Inhibitors of binding or entry into cells for Lassa Virus; Lassa virus pseudotype entry inhibition, cell reporter; Potency, µM (top dose mostly 37.9 µM), hits mostly inhibitors; hit rate 1.2% among 300,000; AID 540256, 2011; calls by dose curve; tested in HEK293 cells; note: nearly all actives have a fitted effect of over 50% in size
HCV inh = qHTS Assay for Inhibitors of Hepatitis C Virus (HCV) | Huh7.5.1 HCVcc-Cre infection, luciferase reporter, 44 h | Potency, µM (top dose mostly 41.8 µM), hits mostly inhibitors | hit rate 3.4% among 340,000 | AID 651820, 2012; active = well fitted inhibition curve with a large enough effect; inconclusive = small, poorly fitted or top-dose-only effect, or another doubt; inactive = no such curve, though single readings can be large or run the other way
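Whole-lifecycle infectious HCVcc-Cre system; cells 1,000/well, compound then virus (~0.5 moi) added 4 h after plating, 44 h culture. Luciferase read 15 sec following 15 min substrate incubation, room temp.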
Of the large screens only hits and unclear results are named; the others gave an inactive call.

O=C(c1nc[nH]c1C(=O)N1CCN(c2ccccc2)CC1)N1CCN(c2ccccc2)CC1	HCV inh 3.55µM (no result: MARV entry inh, Lassa entry inh)
CCCn1c(N2CCN(CC(=O)c3c[nH]c4ccccc34)CC2)nc2c1c(=O)[nH]c(=O)n2C	VACV Venus inh inconclusive, MARV entry inh inconclusive, VACV mCherry inh inconclusive, Lassa entry inh inconclusive, HCV inh 13µM
COc1cccc(C(=O)Nc2nnc(-c3ccccc3)s2)c1	Lassa entry inh inconclusive
COc1ccc(N/C(=N/c2nc(C)cc(C)n2)NC(=O)C(C)C)cc1OC	none (no result: VACV Venus inh, VACV mCherry inh, Lassa entry inh, HCV inh)
O=C(/C=C/c1ccc(OC(F)F)cc1)Nc1cccc(S(=O)(=O)N2CCOCC2)c1	VACV Venus inh inconclusive, MARV entry inh inconclusive, Lassa entry inh inconclusive, HCV inh 5.62µM
CCOCCn1c(CN2CCN(c3cccc(Cl)c3)CC2)nc2c1c(=O)n(C)c(=O)n2C	HCV inh 16µM (no result: MARV entry inh, Lassa entry inh)
Cc1ccc(-c2ccc(SCC(=O)N3CCc4ccccc43)nn2)cc1	none (no result: VACV Venus inh, MARV entry inh, VACV mCherry inh, Lassa entry inh)
COc1cc(=O)n2c(c1C(=O)NCc1ccc3c(c1)OCO3)CCN(C(=O)c1ccc(C)cc1)CC2	none (no result: MARV entry inh, Lassa entry inh, HCV inh)
O=C(CSc1ncccn1)NCC1Cc2cccc(-c3ncccn3)c2O1 (centres undefined)	none (no result: MARV entry inh, Lassa entry inh, HCV inh)
COc1ccc(C(=O)Nc2nnc(-c3cccs3)s2)cc1	MARV entry inh 3.2µM, Lassa entry inh inconclusive, HCV inh inconclusive
COc1ccc(NC(=O)c2cccnc2)c(OC)c1	none (no result: VACV Venus inh, VACV mCherry inh)
COC(=O)c1ccc2cc(OC)cc([N+](=O)[O-])c2n1	MARV entry inh inconclusive
Cc1ccc(CNC(=O)c2cnc(N(C)C)nc2)cc1	none (no result: MARV entry inh, HCV inh)
CCCCCn1c(N2CCN(Cc3ccccc3)CC2)nc2c1c(=O)[nH]c(=O)n2C	Lassa entry inh inconclusive, HCV inh 10µM (no result: VACV Venus inh, VACV mCherry inh)
CCOC(=O)c1ccc(N2C(=O)c3n[nH]c(-c4cccs4)c3C2c2ccc(C(C)C)cc2)cc1 (centres undefined)	MARV entry inh inconclusive (no result: HCV inh)
COc1ccccc1NC(=O)COc1cc(Br)c(CNCCCN2CCOCC2)cc1OC	HCV inh 11.2µM (no result: VACV Venus inh, MARV entry inh, VACV mCherry inh, Lassa entry inh)
CCS(=O)(=O)c1c(Nc2ccc(F)c(Cl)c2)sc(C(=O)c2ccccc2)c1N	none (no result: HCV inh)
Nc1ccccc1C=C1Cc2ccccc2C1=O	MARV entry inh 7.9µM, Lassa entry inh inconclusive
COc1ccc(N2CCN(C(=O)Cc3ccc(C)cc3)CC2)cc1	none
Cc1ccc2nc(NC(=O)C3CCCN(S(=O)(=O)c4cccc5nsnc45)C3)sc2c1 (centres undefined)	MARV entry inh inconclusive, Lassa entry inh inconclusive, HCV inh 11µM
OC(CNc1ncnc2sccc12)c1ccccc1 (centres undefined)	MARV entry inh inconclusive, Lassa entry inh inconclusive, HCV inh 3.2µM
Cc1ccc(-c2ccnc(-n3ncc(C(=O)NC[C@@H]4CCCN5CCCC[C@H]45)c3C3CC3)n2)o1	none (no result: MARV entry inh, Lassa entry inh, HCV inh)
CCCSc1nsc(NC(=O)CC)n1	MARV entry inh 12.6µM, Lassa entry inh inconclusive
CN(C)c1ccc(C=NC2CCc3ccccc32)cc1 (centres undefined)	none (no result: MARV entry inh, Lassa entry inh, HCV inh)
COC(=O)c1[nH]c2cc(C)ccc2c1NC(=O)CN1CCN(c2ccccc2OC)CC1	MARV entry inh inconclusive, Lassa entry inh inconclusive, HCV inh 10µM (no result: VACV mCherry inh)
O=C(NCC(c1cccs1)N1CCOCC1)c1cc(-c2ccc(F)cc2)nc2ccccc12 (centres undefined)	MARV entry inh inconclusive, HCV inh 7.08µM (no result: Lassa entry inh)
CCn1ccnc1CNCc1ccc(OCC(O)CN(C)Cc2ccccc2)cc1 (centres undefined)	none (no result: VACV Venus inh, MARV entry inh, VACV mCherry inh, Lassa entry inh)
Cc1ccccc1Cn1cc(CCC(=O)NC(C)c2ccccc2)c2ccccc21 (centres undefined)	none (no result: MARV entry inh, HCV inh)
C=CCNc1sc(C(=O)c2cccs2)c(N)c1C#N	none
COC(=O)c1cc(=O)c(O)c2c(O)c(O)ccc2c1	none (no result: MARV entry inh, Lassa entry inh, HCV inh)
CCc1nn(CCCC(=O)N2CCN(c3cccc(C)c3C)CC2)c(=O)c2cc3occc3n12	HCV inh 14.1µM (no result: VACV Venus inh, MARV entry inh, VACV mCherry inh, Lassa entry inh)
CC(=O)NC(CC(=O)Nc1nc(-c2ccc(N(C)S(C)(=O)=O)cc2)cs1)c1ccccc1 (centres undefined)	MARV entry inh inconclusive, VACV mCherry inh inconclusive, Lassa entry inh inconclusive, HCV inh 11µM
C[C@]12CC[C@H](O)C[C@H]1CCC1C2CC[C@]2(C)[C@@H](c3ccc(=O)oc3)C[C@H]3O[C@]132 (some centres undefined)	VACV Venus inh 1.1µM, VACV mCherry inh 1.3µM (no result: MARV entry inh, Lassa entry inh, HCV inh)
O=C(CCn1c(=O)c2cccn2c2ccc(F)cc21)NCCc1ccccc1	HCV inh 10µM (no result: MARV entry inh)
CCc1ccccc1NC(=O)c1cnc2sc(N3CCOCC3)nn2c1=O	Lassa entry inh inconclusive (no result: MARV entry inh, HCV inh)
COCc1cc(CN2CCCC2)c(O)c2ncccc12	VACV Venus inh inconclusive, MARV entry inh 26µM, VACV mCherry inh 14µM, Lassa entry inh inconclusive, HCV inh 2.8µM
FC(F)(F)c1cccc(N2CCN(c3nc4ccccc4n4cnnc34)CC2)c1	none (no result: Lassa entry inh, HCV inh)
COCCCn1c(=N)c(C(=O)NCc2ccco2)cc2c(=O)n3ccccc3nc21	MARV entry inh 2.51µM (no result: HCV inh)
COc1ccc(OC)c(/C=N/NC(=O)c2cc3c(OC)cccc3[nH]2)c1	MARV entry inh 10µM, HCV inh inconclusive
Cc1ccccc1/C=c1\s/c(=C\C(=O)C(C)(C)C)[nH]c1=O	VACV Venus inh inconclusive, MARV entry inh inconclusive, Lassa entry inh inconclusive, HCV inh 11µM (no result: VACV mCherry inh)
Cc1nn(C)cc1[C@@H]1C[C@H]2CN(Cc3cccc(Cl)c3)C(=O)[C@]23CCCN13	VACV mCherry inh inconclusive
CCCCN(C(=O)c1cc2c(s1)CCC2)c1c(N)n(CCCC)c(=O)[nH]c1=O	HCV inh 11µM
CCCc1cc(NCCCn2ccnc2)n2nc(C)c(-c3ccccc3)c2n1	MARV entry inh inconclusive
